Source: PubChem BioAssay AID651774 (Broad Institute, 2012)
Results with a measured potency or affinity are listed apart. Values without a mark were called inactive. Activity calls are given as the source filed them. The rule behind the calls is not given here.

Experiment: cytotoxicity in HeLa cells, dose response, cytotoxicity control, cell-based, 24 h, dry powder (AID 651774)
Conditions: HeLa viability, CellTiter-Glo ATP luminescence; series mostly up to 35 µM; activity change, negative = cytotoxicity: at the top concentration

SMILES | activity change, negative = cytotoxicity | outcome
O=C(Cc1ccccc1-c1ccccc1)NC1CCCC1 | -7.46% | 
O=C(Cc1ccc(-c2ccccc2)cc1)NC1CCNCC1 | -0.852% | 
CC(C)c1ccc(CNc2nnn(C)n2)cc1 | 2.58% | 
CC(C)(C)OC(=O)N1CCC(NC(=O)Cc2ccc(-c3ccccc3)cc2)CC1 | 2.47% | 
CC(C)c1ccc(CNc2nnnn2C)cc1 | -2.45% | 
CCn1nnc(NCc2ccc(C(F)(F)F)cc2)n1 | -1.34% | 
CCC(C)NC(=O)Cc1ccc(-c2ccccc2)cc1 (stereo not drawn) | -13.7% | 
CS(=O)(=O)c1ccc(CC(=O)NC2CCCC2)cc1 | 0.072% | 
O=C(Cc1ccc(-c2ccccc2)cc1)NC1CCCCC1 | -10.4% | 
O=C(Cc1ccc(-c2ccccc2)cc1)NC1CCOCC1 | -3.83% | 
O=C(Cc1ccc(-c2ccccc2)cc1)Nc1ccccc1 | -4.47% | 
CN1CCN(C(=O)Cc2ccc(-c3ccccc3)cc2)CC1 | 9.96% | 
CC(C)n1nnnc1NCc1ccc(N2CCCC2)cc1 | -3.65% | 
CCn1nnnc1NCc1ccc(C(F)(F)F)cc1 | -7.68% | 
CCn1nnc(NCc2ccc(N3CCCC3)cc2)n1 |  | inactive
O=C(Cc1ccc(-c2ccccc2)cc1)NC1CCCC1 |  | inactive
O=C(Cc1ccc(-c2ccccc2)cc1)N1CCC1 | 0.175% | 
O=C(Cc1ccc2ccccc2c1)NC1CCCC1 | 3.82% | 
Cn1nnc(NCc2ccc(C(F)(F)F)cc2)n1 | -1.34% | 
CN(Cc1ccc(N2CCCC2)cc1)c1nnn(C)n1 | -15% | 
CN1CCC(NC(=O)Cc2ccc(-c3ccccc3)cc2)CC1 | -0.521% | 
c1cc(N2CCCC2)ccc1CNc1nn[nH]n1 | -1.33% | 
O=C(Cc1ccc(-c2cccnc2)cc1)NC1CCCC1 | -4.99% | 
CN(C(=O)Cc1ccc(-c2ccccc2)cc1)C1CCCC1 | -9.17% | 
Cc1ccc2cc3c(NC(=O)c4ccco4)nn(C)c3nc2c1 | -17% | 
CS(=O)(=O)c1cccc(CC(=O)NC2CCCC2)c1 | -3.23% | 
O=C(Cc1ccccc1C(F)(F)F)NC1CCCC1 | 5.34% | 
Cc1ccc(CC(=O)NC2CCCC2)cc1 | -14.5% | 
